Calls of active or inactive are those of the source. Calls follow the shape of the dose curve; as a rule, active = well fitted inhibition curve with a large enough effect; inconclusive = small, poorly fitted or top-dose-only effect; inactive = flat fitted curve, though single readings scatter.
Target: DNA polymerase III PolC-type (Bacillus subtilis (strain 168)) (UniProt P13267)
Assay: qHTS Validation Assay for the Inhibitors of DNA Replication in Gram-Positive Bacteria (AID 485295);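 as to activity change, negative = inhibition: reconstituted holoenzyme with PolC plus beta clamp SSB and primase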
Conditions: Gram-positive bacterial DNA replication assay; series mostly up to 57.1 µM; activity change, negative = inhibition: at the top concentration
Method: B Subtilis DNA polymerase III holoenzyme complex was assayed for DNA production by fluorescent detection of the double-stranded DNA product with PicoGreen dye. The holoenzyme complex was reconstituted from the following purified protein components: DNA Polymerase III, beta subunit processivity factor, SSB single-stranded DNA binding protein, and Primase. Single-stranded, circular M13Gori was used as a substrate with dNTPs and NTPs also supplied to the substrate reagent. Compounds from the NCGC collection were incubated with the holoenzyme mixture for […] at room temperature to allow binding to occur, and then the reaction was started by the addition of substrate. After 30 min incubation at room temperature, PicoGreen solution containing EDTA was added to stop the reaction and to visualize the double-stranded DNA produced. Reaction progress was measured in a ViewLux CCD imager in fluorescence intensity mode by using 480 nm excitation and 540 nm emission filter set.
1. Thaw screening compounds.
2. Label assay plates. Prepare pipette tips, reagent reservoirs, buffers and controls.
1. Thaw Enzymes, DNA template, Nucleotides and PicoGreen dye concentrate. Thawed enzymes are stable on ice for ~1
week. Other thawed components are stable indefinitely.
2. Prepare sufficient quantities of Enzyme, Substrate and PicoGreen Quench mixes (according to Table II). For the number of
compound plates being screened.
3. Ensure that the tip wash station reservoirs have clean water and turn on recirculating chiller so that the chilled deck position
1. Load 2 uL of EDTA controls (250 mM, Background, 100 % inhibition) and 2 uL of DMSO controls (Negative control, 0%
inhibition) in the screening plates (flat-bottomed black 384-well polypropylene, Greiner Bio-one).
2. Place Enzyme mix reservoir on the chiller position of the liquid handler deck. Make sure that chiller will maintain
temperature of Enzyme mix at 4degC. Substrate mix and PicoGreen Quench can be stored at room temp.
3. Program liquid handling robotics to dispense 18 uL of Enzyme mix into assay plates. Wash tips.
4. Aspirate and dispense 2 uL of compound from compound plates, mix and Incubate at room temperature for 10 minutes.
5. Aspirate 5 ul of Substrate mix, dispense into assay plates and mix by pipetting. Wash tips.
6. Incubate at room temperature (21 +/- 1 deg C) for 20 minutes.
7. Quench reactions by addition of 25 uL PicoGreen Quench mix and mix by pipetting (using HTS robotics or bulk reagent
dispenser such as a Multidrop or uFill). Keep plates in the dark or stacked until ready to read fluorescence.
8. Read fluorescence intensity of plates on plate reader using "Fluorescein (Ex 485 nm/ Em 535 nm, 0.1s)" setting.
Potency is read from the fitted curve at half-maximal effect.

Sequence of DNA polymerase III PolC-type (Bacillus subtilis (strain 168)) (P13267 whole entry, looked up): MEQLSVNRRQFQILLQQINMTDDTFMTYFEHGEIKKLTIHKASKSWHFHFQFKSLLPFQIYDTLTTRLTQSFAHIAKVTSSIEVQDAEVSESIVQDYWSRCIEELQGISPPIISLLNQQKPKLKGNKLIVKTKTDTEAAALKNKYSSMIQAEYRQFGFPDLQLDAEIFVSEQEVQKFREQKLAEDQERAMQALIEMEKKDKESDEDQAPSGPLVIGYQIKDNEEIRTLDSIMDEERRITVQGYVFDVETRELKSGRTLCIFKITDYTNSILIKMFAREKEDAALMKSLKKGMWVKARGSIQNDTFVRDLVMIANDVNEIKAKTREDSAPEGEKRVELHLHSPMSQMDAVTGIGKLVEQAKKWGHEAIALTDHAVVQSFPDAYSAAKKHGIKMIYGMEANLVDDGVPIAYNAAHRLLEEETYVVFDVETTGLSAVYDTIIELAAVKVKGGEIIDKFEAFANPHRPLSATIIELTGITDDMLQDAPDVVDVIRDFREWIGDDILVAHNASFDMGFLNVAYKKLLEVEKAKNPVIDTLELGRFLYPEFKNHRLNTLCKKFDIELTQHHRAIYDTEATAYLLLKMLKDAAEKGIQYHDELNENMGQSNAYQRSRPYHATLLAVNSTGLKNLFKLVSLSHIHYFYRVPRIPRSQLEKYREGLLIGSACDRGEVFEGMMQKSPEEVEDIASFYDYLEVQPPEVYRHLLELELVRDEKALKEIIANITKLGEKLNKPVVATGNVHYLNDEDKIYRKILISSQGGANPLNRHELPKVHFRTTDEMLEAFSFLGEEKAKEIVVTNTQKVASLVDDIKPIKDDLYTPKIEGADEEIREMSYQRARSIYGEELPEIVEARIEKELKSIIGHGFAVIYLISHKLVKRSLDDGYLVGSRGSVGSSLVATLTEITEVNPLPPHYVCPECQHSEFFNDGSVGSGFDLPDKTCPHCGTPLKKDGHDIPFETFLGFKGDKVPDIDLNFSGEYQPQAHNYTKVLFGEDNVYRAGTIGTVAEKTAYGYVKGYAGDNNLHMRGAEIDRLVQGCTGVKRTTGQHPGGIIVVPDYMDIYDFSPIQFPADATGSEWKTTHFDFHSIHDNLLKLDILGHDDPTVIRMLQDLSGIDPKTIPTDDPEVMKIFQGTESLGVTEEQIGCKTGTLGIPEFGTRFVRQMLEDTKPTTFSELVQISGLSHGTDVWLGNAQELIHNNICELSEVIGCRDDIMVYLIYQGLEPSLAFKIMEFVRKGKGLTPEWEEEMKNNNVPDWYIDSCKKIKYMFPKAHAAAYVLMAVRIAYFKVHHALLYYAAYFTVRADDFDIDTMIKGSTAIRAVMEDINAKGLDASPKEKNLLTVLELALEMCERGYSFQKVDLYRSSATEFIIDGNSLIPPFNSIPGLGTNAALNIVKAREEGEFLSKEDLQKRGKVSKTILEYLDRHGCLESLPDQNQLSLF

SMILES	activity change, negative = inhibition	Potency
CNCC[C@H](Oc1ccc(C(F)(F)F)cc1)c1ccccc1	-6.24% (inactive)	
CN1CCc2ccccc2Cc2[nH]c3ccccc3c2CC1	1.16% (inactive)	
Cc1cc(NC2CCCCC2)nc(-n2nc(C)cc2C)n1	-0.601% (inactive)	
NCCCS(=O)(=O)O	4.77% (inactive)	
CCCCCCCCCCCCCCCCCCNC(=O)OCC(COP(=O)([O-])OCC[n+]1ccsc1)OC (stereo not given)	-13.7% (inactive)	
CN1CCc2cccc3c2C1Cc1ccc(O)c(O)c1-3 (stereo not given)	-3.54% (inactive)	
CCCCCCCCc1ccc(-c2ccc(C(=O)O)cc2)cc1	-19% (inactive)	
O=C(O)[C@@H]1C[C@H](C(=O)O)N1	-5.66% (inactive)	
COc1ccccc1N1CCN(CCN(C(=O)c2ccc(I)cc2)c2ccccn2)CC1	-9.68% (inactive)	
COc1ccc2c(c1)CCC1C2CC[C@@]2(C)C1CC[C@@H]2NCCCCCCN1C(=O)CCC1=O (stereo not given in full)	1.35% (inactive)	
CCCn1c(=O)c2[nH]c(-c3ccc(OCC(=O)NCCN)cc3)nc2n(CCC)c1=O	-8.45% (inactive)	
OCC1O[C@H]([S-])[C@H](O)[C@@H](O)[C@@H]1O.[Au+] (stereo not given in full)	4.59% (inactive)	
C#CCN1C(C)=C(C(=O)OC)C(c2cccc([N+](=O)[O-])c2)C(C(=O)OCC)=C1C (stereo not given)	-6.38% (inactive)	
CO/S(=N\S(=O)(=O)c1ccc(Cl)cc1)c1ccc([N+](=O)[O-])cc1 (stereo not given)	1.42% (inactive)	
Oc1cc(O)cc(/C=C/c2ccc(O)c(O)c2)c1	-21.9% (inactive)	
NO	-2.14% (inactive)	
CCCC1(C)C(C#N)(C#N)C1(C#N)C#N	0.2% (inactive)	
CN(C)c1nc2c(Br)c(Br)c(Br)c(Br)c2[nH]1	-2.94% (inactive)	
CC1(C)CCC=[N+]1[O-]	-4.22% (inactive)	
COc1cc2c(CCNC(C)=O)c[nH]c2cc1Cl	1.82% (inactive)	

SMILES	activity change, negative = inhibition	Potency
Nc1nc(Cl)nc2c1ncn2[C@@H]1O[C@H](CO)[C@@H](O)[C@H]1O	5.22% (inactive)	
NC(N)=NC(=O)c1nc(Cl)c(N2CCCCCC2)nc1N	3.2% (inactive)	
CN(C)CCC(c1ccc(Cl)cc1)c1ccccn1 (stereo not given)	-4.62% (inactive)	
COc1ccc(/C=C/C(=O)Nc2ccccc2C(=O)O)cc1OC	-2.37% (inactive)	
CC(C)NC[C@H](O)COc1cccc2[nH]ccc12	0.805% (inactive)	
COC1=C(OC)C(=O)c2ccccc2C1=O	-5.18% (inactive)	
CC(C)NC[C@@H](O)c1ccc(O)c(O)c1	-0.522% (inactive)	
O=C(Nc1cccc(C(=O)Nc2ccc(S(=O)(=O)O)c3cc(S(=O)(=O)O)cc(S(=O)(=O)O)c23)c1)Nc1cccc(C(=O)Nc2ccc(S(=O)(=O)O)c3cc(S(=O)(=O)O)cc(S(=O)(=O)O)c23)c1		11.9 µM (active)
Nc1nc(Nc2ccccc2)nc2c1ncn2[C@@H]1O[C@H](CO)[C@@H](O)[C@H]1O	0.316% (inactive)	
N#C/C(=C\c1ccc(O)c(O)c1)C(=O)NCc1ccccc1	-18.2% (inactive)	
O=c1[nH]c2cc(Cl)c(Cl)cc2[nH]c1=O	-1.46% (inactive)	
NCC1OC(O[C@H]2[C@H](O)[C@@H](OC3C(O)C(N)CC(N)C3OC3OC(CO)C(O)C(O)C3N)O[C@@H]2CO)C(N)C(O)C1O (stereo not given in full)	0.335% (inactive)	
O=C1NC(O)=NC1(c1ccccc1)c1ccccc1	-5.88% (inactive)	
C[N+](C)(CCCCCC[N+](C)(C)CCCN1C(=O)c2cccc3cccc(c23)C1=O)CCCN1C(=O)c2cccc3cccc(c23)C1=O		10.6 µM (active)
O=C(c1cc(O)c(O)c([N+](=O)[O-])c1)c1ccccc1F	-9.75% (inactive)	
NC(=O)C1=CN(C2OC(COP(=O)(O)OP(=O)(O)OC[C@H]3O[C@@H](n4cnc5c(N)ncnc54)[C@H](OP(=O)(O)O)[C@@H]3O)C(O)C2O)C=CC1 (stereo not given in full)	-4.62% (inactive)	
CC12C(=O)OC(=O)C1(C)C1CCC2O1 (stereo not given)	-10.7% (inactive)	
Oc1ccccc1O	2.42% (inactive)	
Cc1cc(NC(=O)Nc2ccc3c(ccn3C)c2)sn1	1.27% (inactive)	
O=C1O/C(=C/Br)CCC1c1cccc2ccccc12 (stereo not given)	-7.54% (inactive)	
